Where “and” joins values, the source holds several entries; their conditions need not be identical. Equal values may be shown once. Results filed as inconclusive are left out. Calls of active or inactive are those of the source. Unless noted, calls follow the shape of the full dose curve.
Assays:
[1] = molecular target: Bile acid receptor (Homo sapiens) (UniProt Q96RI1); assay: qHTS assay for small molecule antagonists of farnesoid X receptor signaling (AID 588526); also: % is scaled to controls: 0 for no effect and ±100 for the full control effect
Summary of the method: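 Beta-lactamase reporter antagonist mode: HEK293T FXR-UAS-bla cells, titrated compound, CDCA stimulation, 16 h 37 C, CCF4 dye 2 h RT. Data normalized to CDCA 50 uM and DMSO; Hill-fit IC50.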

[2] = molecular target: Peroxisome proliferator-activated receptor gamma (Homo sapiens) (UniProt P37231); assay: qHTS assay for small molecule agonists of peroxisome proliferator-activated receptor gamma signaling (AID 588536; active = well fitted curve in the direction sought with a large enough effect in the signal ratio, with a control signal flat, not every such curve was filed as active; the % refers to the signal ratio;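 also: 0% = DMSO basal wells and 100% = rosiglitazone at 2 µM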)
Summary of the method: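 Cells were plated and held 6–6.5 h at 37 C, then compounds were added as a titration series. After a further 16 h, CCF4 dye was loaded for 2 h at room temperature and emission at 460/530 nm recorded.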

[3] = molecular target: Peroxisome proliferator-activated receptor gamma (Homo sapiens) (UniProt P37231); assay: qHTS assay for small molecule antagonists of peroxisome proliferator-activated receptor gamma signaling (AID 588537; active = well fitted inhibition curve with a large enough effect in the signal ratio, with a control signal flat, not every such curve was filed as active; the % refers to the signal ratio;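 also: reporter cells co-stimulated with 50 nM rosiglitazone agonist during compound treatment; % of control where 0% means no effect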)
Summary of the method: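 Cell-based beta-lactamase assay; GW9662 served as the antagonist control. Stimulation used rosiglitazone, final 50 nM, 16 h, 37 C.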

[4] = molecular target: Vitamin D3 receptor (Homo sapiens) (UniProt P11473); assay: qHTS assay for small molecule agonists of vitamin D receptor signaling (AID 588543);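 also: 0% = DMSO basal and 100% = reference agonist control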
Summary of the method: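 qHTS in agonist mode: compound titrations stimulate a VDR-driven β-lactamase reporter in HEK293T cells over 16 h at 37 °C. Response normalized to 50 nM 1α,25-dihydroxyvitamin D3 = 100%, DMSO = 0%; Hill fitting gives EC50 and maximal response.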

[5] = qHTS assay for small molecule agonists of retinoid X receptor alpha signaling (AID 588544); details: HEK293T RXRa-UAS-bla, beta-lactamase reporter, 18 h; 530 nm emission;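 as to activation: 0% = DMSO basal wells and 100% = reference agonist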
[6] = molecular target: Retinoic acid receptor RXR-alpha (Homo sapiens) (UniProt P19793); assay: as above
[7] = molecular target: Thyroid hormone receptor beta (Homo sapiens) (UniProt P10828); assay: qHTS assay for small molecule agonists of thyroid hormone receptor beta signaling (AID 588545);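 also: 0% = DMSO only and 100% = 10 nM T3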
Summary of the method: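 TR-UAS-bla-GripTite HEK 293 cells in medium with 2% charcoal/dextran FBS, 0.1 mM NEAA and 1 mM sodium pyruvate were treated with titrated compounds for 18 hrs at 37 C. Beta-lactamase reporter was read with CCF4 dye (ex 405, em 460/530 nm); EC50 from Hill fits.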

[8] = qHTS assay for small molecule antagonists of retinoid X receptor alpha signaling (AID 588546; active = well fitted inhibition curve with a large enough effect in the signal ratio, with a control signal flat, not every such curve was filed as active; the % refers to the signal ratio;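 also: cells stimulated with 9-cis-retinoic acid as agonist; % is scaled to controls: 0 for no effect and ±100 for the full control effect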); details: HEK293T RXRa-UAS-bla, beta-lactamase ratio, antagonist mode; measured here: W530 green channel, cytotoxicity proxy
Summary of the method: (§1)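 Beta-lactamase reporter inhibition, read as CCF4 fluorescence ratio (ex 405, em 460/530 nm) after 2 h at RT. HEK293T UAS-bla cells, 2500/well, were stimulated with 9-cis-RA at 500 or 100 nM final alongside test compound for 18 h at 37 C.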

[9] = molecular target: Retinoic acid receptor RXR-alpha (Homo sapiens) (UniProt P19793); assay: as above; details: HEK293T RXRa-UAS-bla, beta-lactamase ratio, antagonist mode
Summary of the method: as §1

[10] = molecular target: Thyroid hormone receptor beta (Homo sapiens) (UniProt P10828); assay: qHTS assay for small molecule antagonists of thyroid hormone receptor beta signaling (AID 588547; active = well fitted inhibition curve with a large enough effect in the signal ratio, with a control signal flat, not every such curve was filed as active; the % refers to the signal ratio;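 also: cells stimulated with 0.4 nM T3 agonist during compound exposure; series mostly up to about 77 µM; % is scaled to controls: 0 for no effect and ±100 for the full control effect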); details: TR-UAS-bla HEK293, beta-lactamase ratio, antagonist mode, 18 h
Summary of the method: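 Inhibition of T3-driven (0.4nM final) beta-lactamase reporter activity was measured over 0.59 nM to 92 uM compound after 18 h at 37 C. The cells were GripTite HEK293 TR-UAS-bla in charcoal/dextran-stripped serum, with CCF4 ratio read-out and IC50 from Hill fits.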

[11] = molecular target: Voltage-gated inwardly rectifying potassium channel KCNH2 (Homo sapiens) (UniProt Q12809); assay: qHTS Assay for Small Molecule Inhibitors of the Human hERG Channel Activity (AID 588834; active = well fitted curve in the direction sought with a large enough effect; an effect the other way counts as inactive or inconclusive;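 also: lower thallium flux fluorescence means stronger hERG block; nearly all actives have a fitted effect of over 50% in size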; also: potency is read from the fitted curve at half-maximal effect)
Summary of the method: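 Cells were infected with hERG-BacMam virus for 4 hrs at room temperature, grown overnight, then seeded at 2000/well. After dye loading and roughly 10 min compound treatment, thallium influx was triggered and fluorescence recorded.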

[12] = molecular target: Luciferin 4-monooxygenase (Photinus pyralis) (UniProt P08659); assay: Biochemical firefly luciferase enzyme assay for NPC (AID 624030; active = well fitted curve in the direction sought with a large enough effect; an effect the other way counts as inactive or inconclusive;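 also: purified P. pyralis luciferase at 10 nM with luciferin and ATP substrate; series mostly up to about 59 µM; 0% = DMSO and -100% = full luciferase inhibition by PTC124 control; nearly all actives have a fitted effect of over 70% in size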)
Summary of the method: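 Direct inhibition of firefly luciferase enzyme (10 nM final, 50 mM Tris Acetate) assessed by luminescence within 5 minutes. Percent activity scaled between DMSO and PTC124 positive control, with concentration-effect curves classified by fit quality and response.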

[13] = molecular target: Glucocorticoid receptor (Homo sapiens) (UniProt P04150); assay: qHTS assay for small molecule agonists of glucocorticoid receptor signaling (AID 588532; active = well fitted curve in the direction sought with a large enough effect in the signal ratio, with a control signal flat; the % refers to the signal ratio;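 also: 100% = dexamethasone at 0.1 µM and 0% = DMSO only wells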); details: HeLa MMTV-bla, beta-lactamase ratio, agonist, 18 h; stronger effect = higher value; percent of dexamethasone control, DMSO zero
Summary of the method: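 Using MMTV-bla HeLa cells in medium with 1% stripped FBS and 25 mM HEPES, compounds were titrated and incubated overnight-length (18 h). Beta-lactamase cleavage of CCF4 was quantified by dual-emission fluorescence.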

[14] = molecular target: Vitamin D3 receptor (Homo sapiens) (UniProt P11473); assay: qHTS assay for small molecule antagonists of vitamin D receptor signaling (AID 588541);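 also: receptor activated by calcitriol during compound treatment; series mostly up to about 77 µM; % is scaled to controls: 0 for no effect and ±100 for the full control effect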
Summary of the method: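 Antagonist-mode beta-lactamase reporter assay: HEK293T VDR-UAS-bla cells were exposed to titrated compound alongside 1-alpha,25-dihydroxyvitamin D3 at 3 nM final for 16 h. Values were normalized to the 50 nM agonist control and DMSO basal, with IC50 and efficacy from Hill equation fits.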

[15] = molecular target: Androgen receptor (Homo sapiens) (UniProt P10275); assay: qHTS assay for small molecule antagonists of androgen receptor signaling (AID 588516; active = well fitted curve in the direction sought with a large enough effect in the signal ratio, with a control signal flat, not every such curve was filed as active; the % refers to the signal ratio; also: % is scaled to controls: 0 for no effect and ±100 for the full control effect)
Summary of the method: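 Antagonist-mode qHTS: inhibition of R1881 (10 nM)-driven beta-lactamase expression in GripTite HEK 293 cells is measured after 16 h; values are Hill-derived IC50s normalized between R1881 and DMSO wells.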

[16] = qHTS assay for small molecule antagonists of peroxisome proliferator-activated receptor delta signaling (AID 588535; active = well fitted inhibition curve with a large enough effect in the signal ratio, with a control signal flat, not every such curve was filed as active; the % refers to the signal ratio;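 as to max response: cells co-treated with a PPAR-delta agonist as stimulator during compound exposure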); details: HEK293T PPARd-UAS-bla, beta-lactamase FRET ratio, 18 h; 460 nm channel
Summary of the method: (§2)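 Antagonist-mode qHTS using GeneBLAzer PPAR-delta-UAS-bla HEK293T cells; compound exposure 18 hrs at 37 C over a titration. Ratiometric CCF4 fluorescence at 460/530 nm; concentration-response points fitted to the Hill equation.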

[17] = molecular target: Peroxisome proliferator-activated receptor delta (Homo sapiens) (UniProt Q03181); assay: as above
Summary of the method: as §2

[18] = S16 Schwann cell viability assay (CellTiter-Glo assay) (AID 624031; active = well fitted curve in the direction sought with a large enough effect; an effect the other way counts as inactive or inconclusive;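 also: native untransfected S16 rat Schwann cells; series mostly up to about 58 µM; plate controls were DMSO-treated cells for no effect and cell-free wells for full effect; nearly all actives have a fitted effect of over 70% in size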)
Summary of the method: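 Counter-screen for cytotoxicity: parental S16 rat Schwann cells lacking the PMP22 reporters, treated 24 h with compound, viability from cellular ATP by CellTiter-Glo luminescence, normalized to DMSO (0%) and no-cell wells.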

[19] = S16 Schwann cell PMP22 intronic element firefly luciferase assay (AID 624032; active = well fitted curve in the direction sought with a large enough effect; an effect the other way counts as inactive or inconclusive;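 also: series mostly up to about 58 µM; plate controls were DMSO for no effect and PTC124 positive control mean for full effect; nearly all actives have a fitted effect of over 30% in size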)
Summary of the method: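 Luciferase reporter of PMP22 intronic-element expression in stably transfected S16 rat Schwann cells, read by ONE-Glo luminescence after 24 h compound exposure at 37 C. Activity scaled between DMSO (0%) and positive-control PTC124; concentration-effect curves quality-classified.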

[20] = S16 Schwann cell PMP22 intronic element beta-lactamase assay (AID 624044); also: potency is read from the fitted curve at half-maximal effect; nearly all actives have a fitted effect of over 15% in size
Summary of the method: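 Beta-lactamase reporter under a PMP22 intronic regulatory element in stable S16 rat Schwann cells; 24 h compound exposure. 460 nm blue signal normalized between DMSO (0%) and potassium clavulanate, with 535 nm FRET tracking viability; curves classed by r2 and response.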

Glucocorticoid receptor (Homo sapiens), sequence (P04150 whole entry, looked up): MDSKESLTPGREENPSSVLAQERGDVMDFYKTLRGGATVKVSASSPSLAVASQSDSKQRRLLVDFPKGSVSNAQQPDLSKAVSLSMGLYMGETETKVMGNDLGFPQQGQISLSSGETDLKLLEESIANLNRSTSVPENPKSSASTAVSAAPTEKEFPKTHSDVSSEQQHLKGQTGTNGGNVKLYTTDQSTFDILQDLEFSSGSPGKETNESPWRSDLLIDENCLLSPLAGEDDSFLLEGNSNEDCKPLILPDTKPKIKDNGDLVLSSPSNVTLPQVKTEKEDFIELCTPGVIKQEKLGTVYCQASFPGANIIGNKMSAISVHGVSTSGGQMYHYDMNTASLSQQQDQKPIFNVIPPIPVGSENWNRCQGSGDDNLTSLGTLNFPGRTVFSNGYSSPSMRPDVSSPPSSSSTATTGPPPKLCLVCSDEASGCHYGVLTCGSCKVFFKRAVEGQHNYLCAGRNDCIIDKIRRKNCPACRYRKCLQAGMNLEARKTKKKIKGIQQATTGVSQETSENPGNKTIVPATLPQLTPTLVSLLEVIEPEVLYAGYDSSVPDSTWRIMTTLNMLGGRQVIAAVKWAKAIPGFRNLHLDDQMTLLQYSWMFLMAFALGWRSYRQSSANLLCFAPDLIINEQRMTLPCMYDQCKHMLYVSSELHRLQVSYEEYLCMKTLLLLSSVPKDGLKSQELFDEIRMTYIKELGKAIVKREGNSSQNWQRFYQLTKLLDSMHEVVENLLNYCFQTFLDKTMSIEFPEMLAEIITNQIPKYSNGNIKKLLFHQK
Peroxisome proliferator-activated receptor gamma (Homo sapiens), sequence (P37231 whole entry, looked up): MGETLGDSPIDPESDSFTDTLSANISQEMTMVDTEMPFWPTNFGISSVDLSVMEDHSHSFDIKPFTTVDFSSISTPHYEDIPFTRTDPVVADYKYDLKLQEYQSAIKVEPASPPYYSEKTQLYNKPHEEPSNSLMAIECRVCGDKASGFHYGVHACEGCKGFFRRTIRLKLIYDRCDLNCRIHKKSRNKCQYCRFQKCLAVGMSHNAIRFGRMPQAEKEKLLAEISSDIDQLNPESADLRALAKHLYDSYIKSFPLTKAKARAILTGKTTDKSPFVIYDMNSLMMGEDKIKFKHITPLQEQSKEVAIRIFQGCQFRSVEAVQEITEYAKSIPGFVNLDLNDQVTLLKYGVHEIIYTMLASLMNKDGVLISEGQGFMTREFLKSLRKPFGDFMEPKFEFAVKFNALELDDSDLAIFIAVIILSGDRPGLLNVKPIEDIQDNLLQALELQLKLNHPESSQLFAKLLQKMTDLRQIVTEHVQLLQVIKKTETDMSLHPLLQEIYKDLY
Voltage-gated inwardly rectifying potassium channel KCNH2 (Homo sapiens), sequence (Q12809 whole entry, looked up): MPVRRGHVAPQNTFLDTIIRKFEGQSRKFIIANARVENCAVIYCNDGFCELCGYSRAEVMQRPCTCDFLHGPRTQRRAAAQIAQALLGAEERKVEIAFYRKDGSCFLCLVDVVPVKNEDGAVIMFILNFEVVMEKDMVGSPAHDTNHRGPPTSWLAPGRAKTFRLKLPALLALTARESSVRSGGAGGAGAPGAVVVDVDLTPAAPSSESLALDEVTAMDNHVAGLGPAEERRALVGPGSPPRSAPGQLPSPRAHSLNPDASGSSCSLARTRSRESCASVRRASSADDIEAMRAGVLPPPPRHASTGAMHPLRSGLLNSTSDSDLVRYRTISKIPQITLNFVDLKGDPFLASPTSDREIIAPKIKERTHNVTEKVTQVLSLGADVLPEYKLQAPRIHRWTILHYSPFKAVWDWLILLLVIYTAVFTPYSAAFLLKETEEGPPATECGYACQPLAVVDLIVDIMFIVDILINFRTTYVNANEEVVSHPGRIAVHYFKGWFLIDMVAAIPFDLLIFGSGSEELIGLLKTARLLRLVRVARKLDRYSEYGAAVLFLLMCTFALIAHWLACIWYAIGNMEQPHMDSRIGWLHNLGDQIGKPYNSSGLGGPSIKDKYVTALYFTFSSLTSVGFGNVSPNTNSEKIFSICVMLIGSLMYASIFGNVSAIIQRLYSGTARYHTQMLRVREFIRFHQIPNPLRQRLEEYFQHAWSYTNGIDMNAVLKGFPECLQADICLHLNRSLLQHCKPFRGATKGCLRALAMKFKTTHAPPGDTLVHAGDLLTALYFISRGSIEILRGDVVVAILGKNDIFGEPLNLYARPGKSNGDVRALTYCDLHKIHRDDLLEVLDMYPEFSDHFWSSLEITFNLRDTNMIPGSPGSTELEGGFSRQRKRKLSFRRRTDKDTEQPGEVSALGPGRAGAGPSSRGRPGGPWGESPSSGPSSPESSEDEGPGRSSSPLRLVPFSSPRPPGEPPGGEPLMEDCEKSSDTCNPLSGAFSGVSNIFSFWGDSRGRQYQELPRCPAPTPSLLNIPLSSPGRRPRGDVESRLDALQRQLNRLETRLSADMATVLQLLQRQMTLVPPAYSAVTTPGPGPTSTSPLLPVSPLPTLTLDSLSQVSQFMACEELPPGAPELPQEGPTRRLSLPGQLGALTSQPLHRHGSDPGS
Retinoic acid receptor RXR-alpha (Homo sapiens), sequence (P19793 whole entry, looked up): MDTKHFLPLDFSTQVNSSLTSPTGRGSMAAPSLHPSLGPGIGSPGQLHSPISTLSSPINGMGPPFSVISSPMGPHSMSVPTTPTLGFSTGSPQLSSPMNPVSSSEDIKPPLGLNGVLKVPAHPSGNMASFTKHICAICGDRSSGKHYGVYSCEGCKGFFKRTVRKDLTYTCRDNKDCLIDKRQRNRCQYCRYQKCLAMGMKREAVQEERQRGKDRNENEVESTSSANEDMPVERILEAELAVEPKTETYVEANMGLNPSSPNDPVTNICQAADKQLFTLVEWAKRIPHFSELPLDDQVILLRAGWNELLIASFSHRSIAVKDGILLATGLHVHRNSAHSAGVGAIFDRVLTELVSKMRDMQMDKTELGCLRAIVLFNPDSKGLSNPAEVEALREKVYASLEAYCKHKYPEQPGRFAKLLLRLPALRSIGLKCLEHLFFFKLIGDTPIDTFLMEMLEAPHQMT
Vitamin D3 receptor (Homo sapiens), sequence (P11473 whole entry, looked up): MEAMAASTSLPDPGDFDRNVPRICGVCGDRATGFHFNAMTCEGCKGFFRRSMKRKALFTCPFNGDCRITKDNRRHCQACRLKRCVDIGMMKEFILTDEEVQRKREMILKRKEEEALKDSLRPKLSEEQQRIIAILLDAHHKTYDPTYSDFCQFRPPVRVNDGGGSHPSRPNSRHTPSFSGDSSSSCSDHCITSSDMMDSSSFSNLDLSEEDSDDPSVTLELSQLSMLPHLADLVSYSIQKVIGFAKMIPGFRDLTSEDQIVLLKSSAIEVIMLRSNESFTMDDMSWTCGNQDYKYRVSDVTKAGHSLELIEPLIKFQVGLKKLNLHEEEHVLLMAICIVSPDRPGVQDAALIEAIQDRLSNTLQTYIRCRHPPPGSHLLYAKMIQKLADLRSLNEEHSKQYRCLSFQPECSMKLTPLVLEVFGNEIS
Thyroid hormone receptor beta (Homo sapiens), sequence (P10828 whole entry, looked up): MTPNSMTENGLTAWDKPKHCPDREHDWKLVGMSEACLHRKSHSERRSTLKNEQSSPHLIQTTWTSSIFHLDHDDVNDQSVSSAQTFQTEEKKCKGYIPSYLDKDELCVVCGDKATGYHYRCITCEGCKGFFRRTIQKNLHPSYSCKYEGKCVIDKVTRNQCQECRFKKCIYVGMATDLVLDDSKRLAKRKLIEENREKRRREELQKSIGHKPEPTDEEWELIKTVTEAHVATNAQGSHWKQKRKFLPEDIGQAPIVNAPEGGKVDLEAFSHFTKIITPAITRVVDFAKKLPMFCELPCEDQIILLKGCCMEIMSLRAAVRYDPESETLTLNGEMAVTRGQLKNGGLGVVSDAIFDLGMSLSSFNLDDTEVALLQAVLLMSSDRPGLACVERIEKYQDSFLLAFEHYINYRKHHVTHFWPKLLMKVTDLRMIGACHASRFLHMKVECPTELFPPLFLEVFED
Bile acid receptor (Homo sapiens), sequence (Q96RI1 whole entry, looked up): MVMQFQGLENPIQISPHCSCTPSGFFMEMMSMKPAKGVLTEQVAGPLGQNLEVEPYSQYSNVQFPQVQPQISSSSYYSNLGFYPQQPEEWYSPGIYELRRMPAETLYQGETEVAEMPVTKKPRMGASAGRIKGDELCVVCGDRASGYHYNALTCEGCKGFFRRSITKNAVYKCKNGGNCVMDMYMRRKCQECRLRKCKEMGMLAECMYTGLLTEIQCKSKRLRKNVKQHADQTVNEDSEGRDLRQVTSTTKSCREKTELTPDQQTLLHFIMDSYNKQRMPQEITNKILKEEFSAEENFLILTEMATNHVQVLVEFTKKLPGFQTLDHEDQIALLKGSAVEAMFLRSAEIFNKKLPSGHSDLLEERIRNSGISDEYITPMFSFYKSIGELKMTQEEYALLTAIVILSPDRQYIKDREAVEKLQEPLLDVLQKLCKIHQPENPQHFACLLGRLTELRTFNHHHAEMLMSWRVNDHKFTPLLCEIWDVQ
Peroxisome proliferator-activated receptor delta (Homo sapiens), sequence (Q03181 whole entry, looked up): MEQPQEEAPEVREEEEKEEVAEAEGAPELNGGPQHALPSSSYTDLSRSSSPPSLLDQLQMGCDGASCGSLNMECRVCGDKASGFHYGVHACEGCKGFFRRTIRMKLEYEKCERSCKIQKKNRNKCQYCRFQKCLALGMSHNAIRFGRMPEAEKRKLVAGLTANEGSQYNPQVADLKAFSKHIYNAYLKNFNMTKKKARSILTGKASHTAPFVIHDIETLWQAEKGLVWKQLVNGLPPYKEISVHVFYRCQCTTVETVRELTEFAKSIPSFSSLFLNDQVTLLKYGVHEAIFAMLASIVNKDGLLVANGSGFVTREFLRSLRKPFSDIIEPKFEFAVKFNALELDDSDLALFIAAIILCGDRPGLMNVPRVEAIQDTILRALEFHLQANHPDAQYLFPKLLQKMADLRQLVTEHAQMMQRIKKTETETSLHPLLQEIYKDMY

Nc1cccc2c(N)cccc12
9.18%: max response [5]
0.949% and -3.88%: max response [8]
inactive: outcome [1] | outcome [2] | outcome [3] | outcome [4] | Potency [6] | outcome [7] | max response [9] -3.27% and -4.14% | activity change % (negative = inhibition) [10] 0% and 7.22% | Potency [11] | Potency [12]

C1=CC2C3C=CC(C3)C2C1 (centres undefined)
inactive: activation [13] -4.75% | outcome [2] | outcome [14] | outcome [4] | Potency [6] | outcome [7] | activity change % (negative = inhibition) [10] 2.01% | Potency [11] | Potency [12]
15.9%: max response [5]

O=C(Nc1ccc(Cl)cc1)Nc1ccc(Cl)c(Cl)c1
inactive: activation [13] 4.25% | outcome [7]

O=C(Oc1ccccc1)c1ccccc1O
inactive: outcome [2] | outcome [3] | outcome [7] | max response [9] 0.088% and -1.29% | activity change % (negative = inhibition) [10] -5.55% and -2.84% | Potency [12]
8.83% and -6.1%: max response [8]

Brc1ccc([C@H]2CN3CCSC3=N2)cc1
active: Potency [11] 11.2 µM

COc1cc(C=O)ccc1O
inactive: outcome [15] | outcome [1] | outcome [17] | outcome [2] | outcome [3] | outcome [14] | outcome [4] | Potency [6] | outcome [7] | max response [9] 30% and 5.74% | activity change % (negative = inhibition) [10] 9.41% and -10.4% | Potency [11] | Potency [12]
-4.04% and -15.4%: max response [8]
-4.86%: max response [5]
-8.31% and -9.26%: max response [16]

CC(C)N(CCC(=O)c1ccc2ccccc2c1)Cc1ccccc1
active: Potency [11] 3.16 µM

O=C(Oc1ccccc1)c1cccc(C(=O)Oc2ccccc2)c1
15.8%: max response [5]
0.814%: max response [8]
inactive: outcome [1] | activation [13] -8.17% | outcome [17] | outcome [3] | outcome [14] | outcome [4] | Potency [6] | outcome [7] | max response [9] -33.4% | activity change % (negative = inhibition) [10] 0.996%
22.4%: max response [16]

CCCCC(CC)COC(=O)c1ccccc1C(=O)O (centres undefined)
-31.8%: max response [16]
inactive: outcome [17] | outcome [14] | outcome [4] | Potency [6] | outcome [7] | max response [9] -7.29% and -5.81% | activity change % (negative = inhibition) [10] -5.5% and 6.91% | Potency [11]
0.375% and 2.79%: max response [5]
-0.199% and -12.8%: max response [8]

Nc1c2ccccc2nc2ccccc12
inactive: outcome [2] | Potency [11] | Potency [12] | Potency [18] | Potency [19]
active: Potency [20] 22.4 µM

CC(C)(c1ccc(O)cc1)c1ccc(O)cc1
-4.03% and -11.6%: max response [8]
-24.6%: max response [16]
inactive: outcome [17] | outcome [7] | max response [9] -28% and 10.2%

Reference: PubChem BioAssay (NCATS)
